This note sets out measurements from PubChem BioAssay (Tox21).

A number with no mark means an inactive call. Records with an inconclusive call do not appear. Activity calls are given as the source filed them. Calls come from the whole dose curve.

Experiment [1] has as its target Acetylcholinesterase (Homo sapiens) (UniProt P22303). Put plainly: Acetylcholinesterase (AChE) small molecule antagonists: colormetric cell-based qHTS assay (AID 1347395). Note: nearly all actives have a fitted effect of over 30% in size. Note: potency is the fitted concentration of half-maximal effect. The method in brief: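 Colorimetric readout: DTNB quantifies thiocholine from acetylthiocholine hydrolysed by endogenous AChE of SH-SY5Y cells (2,000/well, plated overnight). Compound pretreatment 30 min, substrate incubation 90 min, both 37 C.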
(In general: qHTS replaces the single test concentration by a dilution series.)

For experiment [2] the target is unchanged. Put plainly: Acetylcholinesterase (AChE) small molecule antagonists: enzyme-based qHTS assay (AID 1347397). Note: nearly all actives have a fitted effect of over 55% in size. Particulars: Potency: AChE enzyme activity inhibition; outcome: AChE enzyme activity inhibition. The method in brief: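 Recombinant human AChE, dispensed at 50 mU/mL, was preincubated with Tox21 10K compounds or DMSO vehicle for 30 min at room temperature. DTNB plus acetylthiocholine was then added, and thiocholine was measured colorimetrically after a further 10 min.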

The target is the same in experiment [3]. Briefly: Acetylcholinesterase (AChE) small molecule antagonists: fluorescence cell-based qHTS assay (AID 1347398). Note: nearly all actives have a fitted effect of over 50% in size. Note: potency is the fitted concentration of half-maximal effect. Conditions: Potency: AChE activity; outcome: AChE activity. The method in brief: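 Human SH-SY5Y cells were plated overnight at 37 C, exposed to compound for 30 min at 37 C, 5% CO2, then given acetylthiocholine plus Thiolite Green for 40 min at room temperature; thiocholine fluorescence (Ex/Em 490/520 nm) reports endogenous AChE activity.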

The target is the same in experiment [4]. Put plainly: Acetylcholinesterase (AChE) small molecule antagonists: enzyme-based qHTS assay with human liver microsomes (AID 1347399). Note: nearly all actives have a fitted effect of over 60% in size. Conditions: Potency: qHTS inhibition; outcome: qHTS inhibition. The procedure, abridged: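 Recombinant human AChE (50 mU/mL in the enzyme mix) and human liver microsomes (0.25 mg/mL final) were preincubated with compound and NADPH (0.25 mg/mL final) for 30 min at 37 C. Acetylthiocholine/DTNB was then added; thiocholine was read colorimetrically after 10 min at room temperature.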
% is set by controls: 0 for no effect and ±100 for the full control effect.

Acetylcholinesterase (Homo sapiens), sequence (P22303 whole entry, looked up): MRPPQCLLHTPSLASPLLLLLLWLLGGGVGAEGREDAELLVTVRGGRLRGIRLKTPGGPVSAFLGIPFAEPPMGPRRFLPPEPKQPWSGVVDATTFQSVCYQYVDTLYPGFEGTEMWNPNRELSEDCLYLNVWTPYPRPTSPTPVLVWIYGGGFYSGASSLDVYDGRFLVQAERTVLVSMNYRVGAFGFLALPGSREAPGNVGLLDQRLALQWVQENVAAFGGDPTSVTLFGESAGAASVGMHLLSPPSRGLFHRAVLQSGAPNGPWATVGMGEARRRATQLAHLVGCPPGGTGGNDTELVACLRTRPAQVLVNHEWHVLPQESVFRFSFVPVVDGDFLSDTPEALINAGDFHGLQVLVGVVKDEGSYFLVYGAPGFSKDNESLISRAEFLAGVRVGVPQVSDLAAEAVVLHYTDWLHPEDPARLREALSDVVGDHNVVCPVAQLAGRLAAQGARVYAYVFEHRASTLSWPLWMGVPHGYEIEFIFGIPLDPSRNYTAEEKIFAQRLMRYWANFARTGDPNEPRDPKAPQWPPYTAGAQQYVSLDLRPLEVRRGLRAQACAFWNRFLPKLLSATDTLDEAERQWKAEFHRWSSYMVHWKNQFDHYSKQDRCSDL

Regarding `Cc1ccc2oc(=O)ccc2c1`, the Potency result in experiment [1], in experiment [2], in experiment [3] and in experiment [4] was “inactive” in each case.

As for `O=C1c2c(O)cccc2Cc2cccc(O)c21`, the Potency result in experiment [1], in experiment [2], in experiment [3] and in experiment [4] was “inactive” throughout.

`C[C@]12C=CC(=O)C=C1CC[C@@H]1[C@@H]2[C@@H](O)C[C@@]2(C)[C@H]1CC[C@]2(O)C(=O)CO`: the Potency result in experiment [1], in experiment [2], in experiment [3] and in experiment [4] was “inactive” each time.

For the compound `CCC(C)Nc1ccc(NC(C)CC)cc1` (stereo not given), the Potency result in experiment [1], in experiment [2] and in experiment [4] was “inactive” throughout. Moreover, in experiment [3], the Potency was 40.7 µM (active).

For `COC(=O)CCCC(=O)OC`, the Potency entry in experiment [1], in experiment [2], in experiment [3] and in experiment [4] was “inactive” throughout.

In the case of `c1ccc2cc(Nc3ccc(Nc4ccc5ccccc5c4)cc3)ccc2c1`, the Potency entry in experiment [1], in experiment [2], in experiment [3] and in experiment [4] was “inactive” each time.

As for `CC(C)(O)C(=O)c1ccccc1`, the Potency entry in experiment [1], in experiment [2], in experiment [3] and in experiment [4] was “inactive” throughout.

`O=S(=O)(O)CCS`: the Potency result in experiment [1], in experiment [2], in experiment [3] and in experiment [4] was “inactive” in each case.

As for `CN(Cc1cnc2nc(N)nc(N)c2n1)c1ccc(C(=O)N[C@@H](CCC(=O)O)C(=O)O)cc1`, the Potency result in experiment [1], in experiment [2], in experiment [3] and in experiment [4] was “inactive” each time.

Turning to `C=C[Si](C)(C)Cl`, the activity, negative = inhibition in experiment [1] is 1.82% [at 10.5 µM]. In addition, the results for the activity change, negative = inhibition in experiment [2], in experiment [3] and in experiment [4] were 0.136% [at 10.5 µM], -9.61% [at 10.5 µM] and -5.99% [at 10.5 µM], respectively.

As to `C=C(C)C(=O)OCCNC(C)(C)C`, the Potency entry in experiment [1], in experiment [2], in experiment [3] and in experiment [4] was “inactive” throughout.

In the case of `CC(=O)OC/C=C/c1ccccc1`, the Potency result in experiment [1], in experiment [2], in experiment [3] and in experiment [4] was “inactive” in each case.

For the compound `OCCN(CCO)c1ccccc1`, the Potency result in experiment [1], in experiment [2], in experiment [3] and in experiment [4] was “inactive” throughout.

As to `COC(OC)C(C)c1ccccc1` (stereo not given), the Potency entry in experiment [1], in experiment [2], in experiment [3] and in experiment [4] was “inactive” throughout.

As for `CC1(C)S[C@@H]2[C@H](NC(=O)Cc3ccccc3)C(=O)N2[C@H]1C(=O)O` (tested in a mixture with another compound), the Potency result in experiment [1], in experiment [2], in experiment [3] and in experiment [4] was “inactive” in each case.

On to `CC[N+](CC)(CC(=O)Nc1c(C)cccc1C)Cc1ccccc1`, for which the Potency entry in experiment [1], in experiment [2], in experiment [3] and in experiment [4] was “inactive” throughout.

As to `COC(=O)CCCCC(CCSS/C(CCO)=C(\C)N(C=O)Cc1cnc(C)nc1N)SC(C)=O` (stereo not given), the Potency entry in experiment [1], in experiment [2], in experiment [3] and in experiment [4] was “inactive” throughout.

For the compound `CC(COC(C)(C)C)OCCCO` (stereo not given), the Potency result in experiment [1], in experiment [2], in experiment [3] and in experiment [4] was “inactive” in each case.

Turning to `c1ccc(CC2=NCCN2)cc1`, the Potency entry in experiment [1], in experiment [2], in experiment [3] and in experiment [4] was “inactive” in each case.

Turning to `CCCCCCCCCCCCCCCCCBr`, in experiment [1], the activity, negative = inhibition is 0.585% [at 23.6 µM]. In addition, the activity change, negative = inhibition was 1.09% [at 23.6 µM] in experiment [2], -1.4% [at 23.8 µM] in experiment [3] and -2.26% [at 23.6 µM] in experiment [4].

As to `O=c1[nH]cnc2nc[nH]c12`, the Potency result in experiment [1], in experiment [2], in experiment [3] and in experiment [4] was “inactive” throughout.

In the case of `CC(C)c1ccccc1C(C)C`, the Potency entry in experiment [1], in experiment [2], in experiment [3] and in experiment [4] was “inactive” throughout.

Consider `O=C(O)c1ccc([N+](=O)[O-])cc1`, for which the Potency entry in experiment [1], in experiment [2], in experiment [3] and in experiment [4] was “inactive” throughout.

`CCOc1ccc(N=Nc2ccc(/C=C/c3ccc(N=Nc4ccc(OCC)cc4)cc3S(=O)(=O)O)c(S(=O)(=O)O)c2)cc1`: the Potency entry in experiment [1], in experiment [2], in experiment [3] and in experiment [4] was “inactive” in each case.

As for `Cc1cnccn1`, the Potency entry in experiment [1], in experiment [2], in experiment [3] and in experiment [4] was “inactive” in each case.

For the compound `CC(C)(C)c1n[nH]c(=O)n(N)c1=O`, the Potency entry in experiment [1], in experiment [2], in experiment [3] and in experiment [4] was “inactive” throughout.

For the compound `O=[N+]([O-])c1nccn1CO[C@@H](CO)[C@H](O)CO`, the Potency result in experiment [1], in experiment [2], in experiment [3] and in experiment [4] was “inactive” throughout.

For `CC(C)OC(=O)OCOP(=O)(CO[C@H](C)Cn1cnc2c(N)ncnc21)OCOC(=O)OC(C)C`, the Potency entry in experiment [1], in experiment [2], in experiment [3] and in experiment [4] was “inactive” in each case.

Consider `CC(C)c1ccc2sc3ccccc3c(=O)c2c1`, for which the Potency result in experiment [1], in experiment [2], in experiment [3] and in experiment [4] was “inactive” each time.

`CCCCCCCCCCCCCCCC(=O)O`: the Potency result in experiment [1], in experiment [2], in experiment [3] and in experiment [4] was “inactive” in each case.

For the compound `CNC(=O)N(c1ccccc1)c1ccccc1`, the Potency result in experiment [1], in experiment [2] and in experiment [4] was “inactive” each time. In addition, in experiment [3], the Potency is 35.7 µM (active).

As to `O=c1[nH]c(=O)c2[nH]c(=O)[nH]c2[nH]1`, the activity, negative = inhibition in experiment [1] was 0.0138% [at 10.5 µM]. The activity change, negative = inhibition is 2.79% [at 10.5 µM] in experiment [2], 6.44% [at 10.5 µM] in experiment [3] and 21.5% [at 10.5 µM] in experiment [4].

Consider `COc1ccc(-c2coc3cc(O)cc(O)c3c2=O)cc1`, for which the Potency entry in experiment [1], in experiment [2], in experiment [3] and in experiment [4] was “inactive” in each case.

With `O=C(Oc1ccccc1)c1ccccc1`, the Potency entry in experiment [1], in experiment [2], in experiment [3] and in experiment [4] was “inactive” throughout.

For the compound `O=C(O)Cn1c(C(=O)Nc2nc(-c3ccccc3Cl)cs2)cc2ccccc21`, the Potency result in experiment [1], in experiment [2], in experiment [3] and in experiment [4] was “inactive” each time.

Turning to `C=CC(C)(O)CCC=C(C)C` (stereo not given), the Potency result in experiment [1], in experiment [2], in experiment [3] and in experiment [4] was “inactive” each time.

`Oc1cc2ccccc2cc1O`: the Potency result in experiment [1], in experiment [2], in experiment [3] and in experiment [4] was “inactive” throughout.

As to `CNCC[C@@H](Oc1ccccc1C)c1ccccc1`, the Potency entry in experiment [1], in experiment [2], in experiment [3] and in experiment [4] was “inactive” throughout.

Consider `Cc1cccc(N(C)C(=S)Oc2ccc3ccccc3c2)c1`, for which the Potency result in experiment [1], in experiment [2], in experiment [3] and in experiment [4] was “inactive” in each case.

`CCCCCCCCCCCCCCC(=O)O`: the Potency entry in experiment [1], in experiment [2], in experiment [3] and in experiment [4] was “inactive” throughout.

`COC(=O)c1ccc(C)cc1`: the Potency entry in experiment [1], in experiment [2], in experiment [3] and in experiment [4] was “inactive” each time.

Take `CC(=O)N(O)CCCCCNC(=O)CCC(=O)N(O)CCCCCNC(=O)CCC(=O)N(O)CCCCCN`: the compound was called inactive in experiment [1], in experiment [2], in experiment [3] and in experiment [4].

With `C[n+]1ccn(CCO)c1`, the Potency entry in experiment [1], in experiment [2], in experiment [3] and in experiment [4] was “inactive” in each case.

Regarding `COc1cc(/C=C/C(=O)CC(=O)/C=C/c2ccc(O)c(OC)c2)ccc1O`, the Potency result in experiment [1], in experiment [2], in experiment [3] and in experiment [4] was “inactive” in each case.

With `Cc1c[nH]c(=O)[nH]c1=O`, the Potency entry in experiment [1], in experiment [2], in experiment [3] and in experiment [4] was “inactive” each time.

Take `CCCCCCC(O)CCCCCCCCCCC(=O)O` (stereo not given): the Potency entry in experiment [1], in experiment [2], in experiment [3] and in experiment [4] was “inactive” throughout.

As to `Cc1cccc(N(C)C(=S)Oc2ccc3c(c2)C2CCC3C2)c1` (stereo not given), the Potency result in experiment [1], in experiment [2], in experiment [3] and in experiment [4] was “inactive” each time.

Regarding `COC(=O)c1cc(Cl)c(NC(C)=O)cc1OC`, the Potency in experiment [1] was 27.5 µM (active). Also, the Potency result in experiment [2], in experiment [3] and in experiment [4] was “inactive” in each case.

As to `C[C@H]1C[C@H](O)c2ccsc2S1(=O)=O`, the Potency result in experiment [1], in experiment [2], in experiment [3] and in experiment [4] was “inactive” each time.

On to `C=C(C)C(=O)OCCCCCCCCCC`, for which the Potency entry in experiment [1], in experiment [2], in experiment [3] and in experiment [4] was “inactive” in each case.

For the compound `CC1=CC(=O)c2ccccc2C1=O`, the Potency entry in experiment [1], in experiment [2], in experiment [3] and in experiment [4] was “inactive” in each case.

Regarding `COc1cc(S(N)(=O)=O)cc(C(=O)O)c1OC`, the Potency entry in experiment [1], in experiment [2], in experiment [3] and in experiment [4] was “inactive” throughout.

Turning to `CC(Cl)C(Cl)Cl` (stereo not given), the Potency entry in experiment [1], in experiment [2], in experiment [3] and in experiment [4] was “inactive” in each case.

With `O=C(O)c1ccccc1Nc1cccc(C(F)(F)F)c1`, the Potency entry in experiment [1], in experiment [2], in experiment [3] and in experiment [4] was “inactive” each time.

Consider `C=C(C)C(=O)Nc1ccc(Cl)c(Cl)c1`, for which the Potency result in experiment [1], in experiment [2], in experiment [3] and in experiment [4] was “inactive” each time.

As to `COc1cc(C(=S)N2CCOCC2)cc(OC)c1OC`, the Potency entry in experiment [1], in experiment [2], in experiment [3] and in experiment [4] was “inactive” throughout.

`Cc1ccccc1C=O`: the Potency entry in experiment [1], in experiment [2], in experiment [3] and in experiment [4] was “inactive” in each case.

For `Cc1ccsc1C(=CCCN1CCC[C@@H](C(=O)O)C1)c1sccc1C`, the Potency entry in experiment [1], in experiment [2], in experiment [3] and in experiment [4] was “inactive” in each case.

As to `CC(C)(C)C(=O)c1ccccc1`, the Potency result in experiment [1], in experiment [2], in experiment [3] and in experiment [4] was “inactive” each time.

As for `CCCCCCCC1CCCC1=O` (stereo not given), the Potency entry in experiment [1], in experiment [2], in experiment [3] and in experiment [4] was “inactive” in each case.
